The list is not random: actives were taken first. Their share in the collection is about 2.4%.
POLB inh – inhibitors of human DNA polymerase beta; Pol beta primer extension/strand displacement, fluorescence kinetic; AID 485314; 340,000 tested, 1.3% active; Potency, µM (highest dose often 114 µM), for the others: top-dose activity change, negative = inhibition, hits mostly inhibitors; P06746; note: % is set by controls: 0 for no effect and ±100 for the full control effect
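Preincubation: enzyme (10 nM) with compound, 15 min, RT. Reaction: substrate added to 50 nM final. Reads: 0 and 10 min. Analysis: normalized, Hill fit.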
POLH inh – blocks human DNA polymerase eta activity; Q9Y253; recombinant Pol eta, fluorescent DNA replication assay; Potency, µM (doses to about 114 µM), for the others: at the top dose activity change, negative = inhibition, hits mostly inhibitors; 390,000 tested, 1.2% active; note: % is set by controls: 0 for no effect and ±100 for the full control effect
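Pol eta (10 nM) was preincubated with compounds for 15 min at room temperature, after which fluorescent replication substrate (50 nM final) was added to start the reaction. Fluorescence was read kinetically at 0 and 10 min.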
FEN1 inh – human FEN1 inhibition | P39748 | Recombinant FEN1 flap cleavage, fluorescence, 15 min | Potency, µM (series often up to 114 µM), inactives show at the highest dose activity change, negative = inhibition, most hits filed as inhibitors | 390,000 tested, 0.35% active | AID 588795; note: % is set by controls: 0 for no effect and ±100 for the full control effect; nearly all actives have a fitted effect of over 65% in size
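FEN1 at 10 nM preincubated with compounds 15 min at room temperature, then flap DNA substrate added at 50 nM final. Signal read at 0 and 15 min; concentration-response fitted with four-parameter Hill equation.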
Pol iota inh – DNA polymerase iota (human) inhibition. Q9UNA4. Potency, µM (titrated, usually from 115 µM), inactives show top-dose activity, negative = inhibition, actives largely listed as inhibitors. 390,000 tested, 1% active. Pol iota fluorescent replication assay, 10 min. AID 588590
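Fluorescent replication assay read twice, at 0 min and 10 min after adding 50 nM (final) substrate. Enzyme (10 nM) and compounds were first incubated 15 min at room temperature; enzyme-free buffer wells were negative controls.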
Pol kappa inh – inhibitors of human DNA polymerase kappa; Q9UBT6; purified Pol kappa, fluorescent DNA synthesis assay, 10 min; Potency, µM (highest dose often 107 µM), inactives show at the highest dose activity, negative = inhibition, hits mostly inhibitors; 400,000 tested, 0.53% active; AID 588579; note: % is set by controls: 0 for no effect and ±100 for the full control effect
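Readout: fluorescence, taken kinetically at 0 and 10 min. Conditions: 10 nM Pol kappa, 15 min RT compound preincubation, 50 nM substrate final. Controls: enzyme-free buffer wells.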
WRN helicase inh – inhibitors of human WRN helicase; Q14191; WRN helicase unwinding, fluorescent forked duplex, kinetic; Potency, µM (top dose mostly 114 µM), without a hit: top-dose activity change, negative = inhibition, most hits filed as inhibitors; 360,000 tested, 0.46% active; AID 651768; note: % is set by controls: 0 for no effect and ±100 for the full control effect; nearly all actives have a fitted effect of over 55% in size
Target sequence (Q14191 whole entry, looked up): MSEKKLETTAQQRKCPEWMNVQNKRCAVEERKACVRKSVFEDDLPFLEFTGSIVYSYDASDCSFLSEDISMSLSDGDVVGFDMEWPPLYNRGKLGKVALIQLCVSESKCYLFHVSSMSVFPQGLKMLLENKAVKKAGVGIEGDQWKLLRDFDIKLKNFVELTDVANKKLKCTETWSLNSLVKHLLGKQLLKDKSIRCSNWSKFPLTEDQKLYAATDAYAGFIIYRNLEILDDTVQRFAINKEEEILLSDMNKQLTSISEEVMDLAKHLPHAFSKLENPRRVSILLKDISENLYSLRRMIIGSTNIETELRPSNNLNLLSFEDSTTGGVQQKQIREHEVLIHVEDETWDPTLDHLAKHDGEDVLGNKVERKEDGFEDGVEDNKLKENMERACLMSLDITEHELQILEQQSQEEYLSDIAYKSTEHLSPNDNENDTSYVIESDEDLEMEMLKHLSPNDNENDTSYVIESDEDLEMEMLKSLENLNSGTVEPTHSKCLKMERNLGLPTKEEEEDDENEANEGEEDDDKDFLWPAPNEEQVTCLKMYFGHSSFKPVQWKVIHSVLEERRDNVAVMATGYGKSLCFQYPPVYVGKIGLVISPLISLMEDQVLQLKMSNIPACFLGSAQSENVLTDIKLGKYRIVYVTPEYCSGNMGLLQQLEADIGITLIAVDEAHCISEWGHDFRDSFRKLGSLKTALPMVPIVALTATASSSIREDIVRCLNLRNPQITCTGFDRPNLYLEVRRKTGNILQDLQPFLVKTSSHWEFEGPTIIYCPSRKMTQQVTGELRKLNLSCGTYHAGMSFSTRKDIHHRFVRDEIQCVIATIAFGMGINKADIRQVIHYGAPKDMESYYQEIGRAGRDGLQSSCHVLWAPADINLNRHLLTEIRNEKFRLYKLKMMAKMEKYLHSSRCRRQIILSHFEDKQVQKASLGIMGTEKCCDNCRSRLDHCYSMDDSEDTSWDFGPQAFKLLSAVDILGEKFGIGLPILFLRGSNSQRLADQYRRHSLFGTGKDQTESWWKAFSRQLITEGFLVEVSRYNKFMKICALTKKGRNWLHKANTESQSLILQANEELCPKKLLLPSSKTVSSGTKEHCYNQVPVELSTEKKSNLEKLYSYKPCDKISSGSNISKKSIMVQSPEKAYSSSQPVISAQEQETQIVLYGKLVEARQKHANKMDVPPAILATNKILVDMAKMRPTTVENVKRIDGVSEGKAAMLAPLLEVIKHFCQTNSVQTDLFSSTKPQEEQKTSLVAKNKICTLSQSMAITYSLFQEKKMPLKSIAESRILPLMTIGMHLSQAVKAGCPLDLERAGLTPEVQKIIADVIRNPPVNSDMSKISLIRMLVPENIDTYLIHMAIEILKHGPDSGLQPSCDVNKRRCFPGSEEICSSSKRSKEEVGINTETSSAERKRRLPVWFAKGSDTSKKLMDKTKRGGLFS
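WRN at 20 nM final was preincubated with compound for 15 min at room temperature; reaction started with 100 nM forked duplex oligonucleotide carrying fluorophore and quencher plus 2 mM ATP (final). Unwinding followed kinetically by red fluorescence (ex 525/em 598 nm).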
Numbers without * were called inactive; [ ] = remark or other dose. Calls come from the whole dose curve; as a rule, active = well fitted curve in the direction sought with a large enough effect; inconclusive = small, poorly fitted or top-dose-only effect, or another doubt; inactive = no such curve, though single readings can be large; an effect the other way counts as inactive or inconclusive. Potency is the fitted concentration of half-maximal effect.

For Nc1ncc(S(=O)(=O)NCc2cccc(Cl)c2)cn1 the results were POLB inh 12%, POLH inh -15%, FEN1 inh -6%, Pol iota inh 22% and Pol kappa inh -3%[60.1 µM].
For CC(C)c1ccc(OCc2ccc(C(=O)N(C)C)o2)cc1 the results were POLB inh 13%, POLH inh -1%, FEN1 inh -17%, Pol iota inh -22%, Pol kappa inh -10% and WRN helicase inh 16%.
Screening COc1ccc(-n2nc(C(=O)N3CCC(N4CCCCC4)CC3)c3c4ccccc4n(C)c3c2=O)cc1 returned POLB inh 1%, POLH inh -5%, FEN1 inh 89µM*, Pol iota inh 41%, Pol kappa inh -11% and WRN helicase inh -7%.
COc1ccccc1Nc1nn2c(=O)c3ccc(C(=O)NCCCOC(C)C)cc3nc2s1 was read as POLB inh 45µM*, POLH inh inconclusive, FEN1 inh -6%, Pol iota inh inconclusive and Pol kappa inh -15%.
For CC1=C([N+](=O)[O-])C(c2ccc(O)c(O)c2)NC(=O)N1 (stereo not given) the results were POLB inh 8%, POLH inh -8%, FEN1 inh -1%, Pol iota inh 79µM*, Pol kappa inh -33% and WRN helicase inh -5%.
For Cc1cc(-c2ccccc2)nc2c(Br)c(C(=O)O)nn12 the results were POLH inh 7.9µM*, FEN1 inh inconclusive, Pol iota inh 11µM*, Pol kappa inh 79µM* and WRN helicase inh inconclusive.
Screening CCCCC[C@H](O)/C=C/[C@@H]1[C@H](C/C=C\CCCC(=O)O)[C@@H](O)C[C@H]1O returned Pol kappa inh 8%[19.4 µM].
`COc1ccc(/C=N/NC(=O)c2nn(-c3ccc(C)c(C)c3)c(=O)c3ccccc23)cc1` gave POLB inh 10%, POLH inh -13%, FEN1 inh -1%, Pol iota inh 16%, Pol kappa inh 2% and WRN helicase inh -14%.
COc1ccc(S(=O)(=O)N2CCC(N3CCN(Cc4ccccc4)C(=O)C3=O)CC2)cc1 was read as POLB inh 7%, POLH inh -24%, FEN1 inh -3%, Pol iota inh -28% and Pol kappa inh 4%.
Clc1ccc(-c2nn3c(-c4cc(-c5ccccc5)n[nH]4)nnc3s2)cc1 was read as FEN1 inh -13%, Pol iota inh -6% and Pol kappa inh -5%.
Cc1ccc(-c2nc3ncccc3o2)cc1NC(=O)c1ccc([N+](=O)[O-])o1 was read as POLB inh -6%, POLH inh -10%, FEN1 inh -21%, Pol iota inh -2%, Pol kappa inh -10% and WRN helicase inh 4%.
For CCOC(=O)c1c(C)sc(-c2c(-c3ccc4c(c3)OCCO4)[nH]c3c2c(=O)[nH]c(=O)n3C)c1O the results were POLB inh inconclusive, POLH inh inconclusive, FEN1 inh 9%, Pol iota inh -24% and Pol kappa inh -10%.
Screening CC(=O)Nc1ccc(NC(=O)CSc2ccc(-c3cccs3)nn2)cc1 returned POLB inh -13%, POLH inh -3%, FEN1 inh -7%, Pol iota inh -26%, Pol kappa inh -5% and WRN helicase inh -8%.
Screening COc1cccc2sc(Nc3nc4ccc(NC(C)=O)cc4s3)nc12 returned POLB inh inconclusive, POLH inh inconclusive, FEN1 inh inconclusive, Pol iota inh 16µM*, Pol kappa inh 45µM* and WRN helicase inh inconclusive.
O=C(Nc1ccc(S(=O)(=O)Nc2nccs2)cc1)c1cccc(N2C(=O)c3ccccc3C2=O)c1 was read as POLB inh -6%, POLH inh 50µM*, FEN1 inh inconclusive, Pol iota inh 71µM*, Pol kappa inh inconclusive and WRN helicase inh -26%[57.1 µM].
For CC1=NN(c2ccc(C)cc2C)C(=O)C1C(c1cccc(O)c1)C1C(=O)N(c2ccc(C)cc2C)N=C1C (stereo not given) the results were POLB inh 36%, POLH inh -21%, FEN1 inh -5%, Pol iota inh 1.3µM*, Pol kappa inh -4% and WRN helicase inh -18%.
Screening CC(=O)N(C1=C(O)c2ccccc2C(=O)C1=O)C1CCCCC1 returned POLB inh 21%, POLH inh 6%, FEN1 inh -10%, Pol iota inh 29%, Pol kappa inh -8% and WRN helicase inh 1%.
Cc1cccc(N=C2NC(=O)/C(=C/c3cccn3C)S2)c1C was read as POLB inh 2%, POLH inh -24%, FEN1 inh 5%, Pol iota inh inconclusive, Pol kappa inh -18% and WRN helicase inh -8%.
CCOC(=O)C(Cc1ccnc2ccccc12)=NO was read as POLH inh -18%, FEN1 inh 1%, Pol iota inh 45%, Pol kappa inh -19% and WRN helicase inh -1%.
`O=c1c([N+](=O)[O-])c(O)c2cccc3c2n1CCC3` gave POLB inh 35µM*, POLH inh 50µM*, FEN1 inh inconclusive, Pol iota inh -86%, Pol kappa inh inconclusive and WRN helicase inh -12%[11.6 µM].
